Records with an inconclusive call do not appear. Calls of active or inactive are those of the source. The call rests on the fitted dose curve; in most records, active means well fitted curve in the direction sought with a large enough effect; inconclusive means small, poorly fitted or top-dose-only effect, or another doubt; inactive means no such curve, though single readings can be large; an effect the other way counts as inactive or inconclusive.
Legend:
[1] = qHTS of pediatric cancer cell lines to identify multiple opportunities for drug repurposing: Primary screen for NB1643 cells (AID 1347099); further: nearly all actives have a fitted effect of over 50% in size; further: potency means the concentration at half of the fitted maximal effect
How it was run: (§1)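 Cells seeded at 500-1,000 cells/well in growth media, rested 5 hours at 37 degrees C, 5% CO2, then dosed; MIPE compounds at 11-point (from 0.78 nM) and NPC at 8-point (from 0.59 nM) final concentrations. Viability by CellTiter-Glo luminescence after 48 hours.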

[2] = qHTS of pediatric cancer cell lines to identify multiple opportunities for drug repurposing: Primary screen for LAN-5 cells (AID 1347100); further: potency means the concentration at half of the fitted maximal effect
How it was run: (§2)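 Viability after 48 h compound treatment at 37C, 500-1,000 cells/well, read as ATP luminescence with CellTiter-Glo. Primary screens used 11-point (MIPE, 0.78 nM-46 µM) or 8-point (NPC, 0.59 nM-46 µM) final concentrations; follow-up screens used 11-point dilutions.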

[3] = qHTS of pediatric cancer cell lines to identify multiple opportunities for drug repurposing: Primary screen for BT-12 cells (AID 1347101); further: nearly all actives have a fitted effect of over 25% in size; further: potency means the concentration at half of the fitted maximal effect
How it was run: (§3)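 Cells (500-1,000/well) rested 5 h, then received compounds for 48 h; metabolically active cells were measured by CellTiter-Glo luminescence. Final concentrations spanned up to 46 µM (MIPE, 11-point) or 0.59 nM-46 µM (NPC, 8-point) in primary screens, 11-point in follow-ups.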

[4] = qHTS of pediatric cancer cell lines to identify multiple opportunities for drug repurposing: Primary screen for Rh18 cells (AID 1347102); further: nearly all actives have a fitted effect of over 65% in size; further: potency means the concentration at half of the fitted maximal effect
How it was run: as §2

[5] = qHTS of pediatric cancer cell lines to identify multiple opportunities for drug repurposing: Primary screen for OHS-50 cells (AID 1347103); further: nearly all actives have a fitted effect of over 40% in size; further: potency means the concentration at half of the fitted maximal effect
How it was run: as §3

[6] = qHTS of pediatric cancer cell lines to identify multiple opportunities for drug repurposing: Primary screen for control Hh wild type fibroblast cells (AID 1347106);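 further: series mostly up to about 46 µM; a drop in luminescence marks cytotoxicity and a rise apparent proliferation; nearly all actives have a fitted effect of over 55% in size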
How it was run: as §2

[7] = qHTS of pediatric cancer cell lines to identify multiple opportunities for drug repurposing: Primary screen for Rh30 cells (AID 1347107); further: series mostly up to about 46 µM; nearly all actives have a fitted effect of over 75% in size
How it was run: as §2

[8] = qHTS of pediatric cancer cell lines to identify multiple opportunities for drug repurposing: Primary screen for Rh41 cells (AID 1347108); further: nearly all actives have a fitted effect of over 70% in size; further: potency means the concentration at half of the fitted maximal effect
How it was run: as §1

[9] = qHTS of pediatric cancer cell lines to identify multiple opportunities for drug repurposing: Primary screen for MG 63 (6-TG R) cells (AID 1347105); further: nearly all actives have a fitted effect of over 50% in size; further: potency means the concentration at half of the fitted maximal effect
How it was run: as §1

[10] = qHTS of pediatric cancer cell lines to identify multiple opportunities for drug repurposing: Primary screen for RD cells (AID 1347104); further: nearly all actives have a fitted effect of over 55% in size
How it was run: as §1

Measured: Potency

CCOC(=O)Nc1ccc2c(c1)N(C(=O)CCN1CCOCC1)c1ccccc1S2
inactive: [1] | [2] | [3] | [4] | [5] | [6] | [7] | [8]

C[C@@H](O)[C@H]1C(=O)N2C(C(=O)O)=C(S[C@@H]3CN[C@H](CNS(N)(=O)=O)C3)[C@H](C)[C@H]12
inactive: [1] | [2] | [3] | [4] | [5] | [9] | [6] | [7] | [8]

OC(C#CCN1CCCC1)(c1ccccc1)c1ccccc1
inactive: [1] | [2] | [3] | [4] | [10] | [9] | [6] | [7] | [8]

O=C1c2cccc3c2[C@H](CCC3)CN1[C@@H]1CN2CCC1CC2
inactive: [1] | [2] | [3] | [4] | [10] | [9] | [6] | [8]

COc1cc([C@H]2Oc3cc([C@H]4Oc5cc(O)cc(O)c5C(=O)[C@@H]4O)ccc3O[C@@H]2CO)ccc1O
inactive: [1] | [2] | [3] | [4] | [5] | [9] | [6] | [7] | [8]

C[C@@]12C(=O)OC(=O)[C@]1(C)C1CCC2O1
active: [1] 1190 nM | [2] 2660 nM | [3] 6920 nM | [4] 1880 nM | [5] 1740 nM | [9] 1680 nM | [8] 2660 nM

C[N+]1(C)CCC(=C(c2ccccc2)c2ccccc2)CC1
inactive: [1] | [2] | [3] | [4] | [5] | [9] | [8]

CN1CCN(c2c(F)cc3c(=O)c(C(=O)O)cn4c3c2SCC4)CC1
inactive: [1] | [2] | [3] | [4] | [5] | [9] | [6] | [7] | [8]

CC(=O)OCC(=O)[C@H]1CC[C@H]2[C@@H]3CCC4=CC(=O)CC[C@]4(C)[C@H]3CC[C@]12C
inactive: [1] | [2] | [3] | [4] | [10] | [9] | [6] | [7] | [8]

Oc1ccccc1C=NCc1ccccc1
inactive: [1] | [2] | [3] | [4] | [5] | [9] | [6] | [8]

CC(=O)NCCCCCC(=O)O
inactive: [1] | [2] | [3] | [4] | [5] | [9] | [6] | [7] | [8]

CCCCN1C[C@H](O)[C@@H](O)[C@H](O)[C@H]1CO
inactive: [1] | [2] | [3] | [4] | [5] | [9] | [6] | [7] | [8]

COc1cc(C(=O)N2CCCCCCC2)cc(OC)c1OC
inactive: [1] | [2] | [3] | [4] | [5] | [9] | [6] | [7] | [8]

— PubChem BioAssay (NCATS)
